Reference: PubChem BioAssay AID1159580 (chemical genetic matrix, 2015)
In all, about 5,500 compounds went through this assay and about 2,000 (36%) were called active. Roughly 18% stayed inconclusive and do not appear here. Cut-off read from the data, not from the text of the source: active = normalized growth mostly below about 0.91 (no sharp cut-off); inconclusive = no clear call, values can overlap the other calls; inactive = mostly above about 0.92. This is one part of the list.

Test: chemical genetic growth profiling, strain panel (AID 1159580);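 note: tested at 20 µM; growth read once vehicle control cultures reached saturation at 30 °C; 1 = growth at the plate median or of vehicle wells; lower values mean less growth of the strain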
Conditions: growth OD
[1] = S. cerevisiae deletion strains, locus YDL101C, strain DUN1, stronger effect = lower value
[2] = S. cerevisiae deletion strains, locus YHR030C, strain SLT2, stronger effect = lower value
[3] = S. cerevisiae deletion strains, locus YAR019C, strain CDC15, stronger effect = lower value
[4] = S. cerevisiae deletion strains, locus YBL105C, strain PKC1, stronger effect = lower value
[5] = S. cerevisiae deletion strains, locus YBR135W, strain CKS1, stronger effect = lower value
[6] = S. cerevisiae deletion strains, locus YBR136W, strain MEC1, stronger effect = lower value
[7] = S. cerevisiae deletion strains, locus YBR160W, strain CDC28, stronger effect = lower value
[8] = S. cerevisiae deletion strains, locus YDL017W, strain CDC7, stronger effect = lower value
[9] = S. cerevisiae deletion strains, locus YDL028C, strain MPS1, stronger effect = lower value
[10] = S. cerevisiae deletion strains, locus YDL108W, strain KIN28, stronger effect = lower value
[11] = S. cerevisiae deletion strains, locus YDL132W, strain cdc53, stronger effect = lower value
[12] = S. cerevisiae deletion strains, locus YDL214C, strain PRR2, stronger effect = lower value
[13] = S. cerevisiae deletion strains, locus YDR052C, strain DBF4, stronger effect = lower value
[14] = S. cerevisiae deletion strains, locus YDR054C, strain cdc34, stronger effect = lower value
[15] = S. cerevisiae deletion strains, locus YDR226W, strain ADK1, stronger effect = lower value
[16] = S. cerevisiae deletion strains, locus YDR477W, strain SNF1, stronger effect = lower value
[17] = S. cerevisiae deletion strains, locus YER123W, strain YCK3, stronger effect = lower value
[18] = S. cerevisiae deletion strains, locus YER133W, strain GLC7, stronger effect = lower value
[19] = S. cerevisiae deletion strains, locus YFL009W, strain cdc4, stronger effect = lower value
[20] = S. cerevisiae deletion strains, locus YFL029C, strain CAK1, stronger effect = lower value
[21] = S. cerevisiae deletion strains, locus YFR003C, strain YPI1, stronger effect = lower value
[22] = S. cerevisiae deletion strains, locus YFR019W, strain FAB1, stronger effect = lower value
[23] = S. cerevisiae deletion strains, locus YFR028C, strain CDC14, stronger effect = lower value
[24] = S. cerevisiae deletion strains, locus YGR040W, strain KSS1, stronger effect = lower value
[25] = S. cerevisiae deletion strains, locus YGR052W, strain FMP48, stronger effect = lower value
[26] = S. cerevisiae deletion strains, locus YGR092W, strain DBF2, stronger effect = lower value
[27] = S. cerevisiae deletion strains, locus YHR079C, strain IRE1, stronger effect = lower value
[28] = S. cerevisiae deletion strains, locus YHR082C, strain KSP1, stronger effect = lower value
[29] = S. cerevisiae deletion strains, locus YHR205W, strain SCH9, stronger effect = lower value
[30] = S. cerevisiae deletion strains, locus YIL147C, strain SLN1, stronger effect = lower value
[31] = S. cerevisiae deletion strains, locus YJL095W, strain BCK1, stronger effect = lower value
[32] = S. cerevisiae deletion strains, locus YJL128C, strain PBS2, stronger effect = lower value
[33] = S. cerevisiae deletion strains, locus YJL157C, strain FAR1, stronger effect = lower value
[34] = S. cerevisiae deletion strains, locus YJR016C, strain ILV3, stronger effect = lower value
[35] = S. cerevisiae deletion strains, locus YJR066W, strain TOR1 (second series), stronger effect = lower value
[36] = S. cerevisiae deletion strains, locus YJR066W, strain TOR1, stronger effect = lower value
[37] = S. cerevisiae deletion strains, locus YKL048C, strain ELM1, stronger effect = lower value
[38] = S. cerevisiae deletion strains, locus YKL067W, strain YNK1, stronger effect = lower value
[39] = S. cerevisiae deletion strains, locus YKL101W, strain HSL1, stronger effect = lower value
[40] = S. cerevisiae deletion strains, locus YKL193C, strain SDS22, stronger effect = lower value
[41] = S. cerevisiae deletion strains, locus YKL203C, strain TOR2, stronger effect = lower value
[42] = S. cerevisiae deletion strains, locus YLR113W, strain HOG1, stronger effect = lower value
[43] = S. cerevisiae deletion strains, locus YLR133W, strain CKI1, stronger effect = lower value
[44] = S. cerevisiae deletion strains, locus YLR403W, strain SFP1, stronger effect = lower value
[45] = S. cerevisiae deletion strains, locus YML070W, strain DAK1, stronger effect = lower value
[46] = S. cerevisiae deletion strains, locus YMR001C, strain CDC5, stronger effect = lower value
[47] = S. cerevisiae deletion strains, locus YMR205C, strain PFK2 (second series), stronger effect = lower value
[48] = S. cerevisiae deletion strains, locus YMR277W, strain FCP1, stronger effect = lower value
[49] = S. cerevisiae deletion strains, locus YNL006W, strain LST8, stronger effect = lower value
[50] = S. cerevisiae deletion strains, locus YNL020C, strain ARK1, stronger effect = lower value
[51] = S. cerevisiae deletion strains, locus YNL161W, strain CBK1, stronger effect = lower value
[52] = S. cerevisiae deletion strains, locus YNL183C, strain NPR1, stronger effect = lower value
[53] = S. cerevisiae deletion strains, locus YNL207W, strain RIO2, stronger effect = lower value
[54] = S. cerevisiae deletion strains, locus YNL222W, strain SSU72, stronger effect = lower value
[55] = S. cerevisiae deletion strains, locus YNL307C, strain MCK1 (second series), stronger effect = lower value
[56] = S. cerevisiae deletion strains, locus YOL078W, strain AVO1, stronger effect = lower value
[57] = S. cerevisiae deletion strains, locus YOL136C, strain PFK27, stronger effect = lower value
[58] = S. cerevisiae deletion strains, locus YOR061W, strain CKA2, stronger effect = lower value
[59] = S. cerevisiae deletion strains, locus YOR119C, strain RIO1, stronger effect = lower value
[60] = S. cerevisiae deletion strains, locus YOR231W, strain MKK1, stronger effect = lower value
[61] = S. cerevisiae deletion strains, locus YOR329C, strain SCD5, stronger effect = lower value
[62] = S. cerevisiae deletion strains, locus YPL031C, strain PHO85, stronger effect = lower value
[63] = S. cerevisiae deletion strains, locus YPL153C, strain RAD53, stronger effect = lower value
[64] = S. cerevisiae deletion strains, locus YPL204W, strain HRR25, stronger effect = lower value
[65] = S. cerevisiae deletion strains, locus YPL209C, strain IPL1, stronger effect = lower value
[66] = S. cerevisiae deletion strains, locus YPL256C, strain CLN2, stronger effect = lower value
[67] = S. cerevisiae deletion strains, locus YPR025C, strain CCL1, stronger effect = lower value
[68] = S. cerevisiae deletion strains, locus YPR106W, strain ISR1, stronger effect = lower value
[69] = S. cerevisiae deletion strains, locus YPR111W, strain DBF20, stronger effect = lower value
[70] = S. cerevisiae deletion strains, strain NNK1, stronger effect = lower value
[71] = S. cerevisiae deletion strains, strain TSCII, stronger effect = lower value

Measured: normalized growth

Clc1cccc(Cl)c1CSC1=NCCCN1C1CCCCC1
inactive: S. cerevisiae deletion strains, locus YAL013W, strain DEP1, stronger effect = lower value 0.999 | S. cerevisiae deletion strains, locus YBR229C, strain ROT2, stronger effect = lower value 1 | [1] 1 | S. cerevisiae deletion strains, locus YDR150W, strain NUM1, stronger effect = lower value 0.993 | S. cerevisiae deletion strains, locus YEL061C, strain CIN8, stronger effect = lower value 0.973 | S. cerevisiae deletion strains, locus YGR078C, strain PAC10, stronger effect = lower value 1 | S. cerevisiae deletion strains, locus YGR229C, strain SMI1, stronger effect = lower value 1 | [2] 0.967 | S. cerevisiae deletion strains, locus YHR087W, strain rtc3, stronger effect = lower value 1.01 | S. cerevisiae deletion strains, locus YJL187C, strain SWE1, stronger effect = lower value 1.01 | S. cerevisiae deletion strains, locus YJR043C, strain POL32, stronger effect = lower value 1 | S. cerevisiae deletion strains, locus YJR075W, strain HOC1, stronger effect = lower value 1.03 | S. cerevisiae deletion strains, locus YLR039C, strain RIC1, stronger effect = lower value 1 | S. cerevisiae deletion strains, locus YLR058C, strain SHM2 (second series), stronger effect = lower value 0.993 | S. cerevisiae deletion strains, locus YLR085C, strain ARP6, stronger effect = lower value 0.987 | S. cerevisiae deletion strains, locus YLR262C, strain YPT6, stronger effect = lower value 1.01 | S. cerevisiae deletion strains, locus YML094W, strain GIM5, stronger effect = lower value 0.988 | S. cerevisiae deletion strains, locus YMR219W, strain ESC1, stronger effect = lower value 0.994 | S. cerevisiae deletion strains, locus YMR263W, strain SAP30, stronger effect = lower value 1.01 | S. cerevisiae deletion strains, locus YNL153C, strain GIM3, stronger effect = lower value 0.985 | S. cerevisiae deletion strains, locus YNL298W, strain CLA4 (second series), stronger effect = lower value 0.998 | S. cerevisiae deletion strains, locus YNL322C, strain KRE1, stronger effect = lower value 1 | S. cerevisiae deletion strains, locus YNR030W, strain Alg12, stronger effect = lower value 0.975 | S. cerevisiae deletion strains, locus YOL006C, strain TOP1, stronger effect = lower value 0.986 | S. cerevisiae deletion strains, locus YPL055C, strain LGE1, stronger effect = lower value 1.05 | S. cerevisiae deletion strains, locus YPL241C, strain CIN2, stronger effect = lower value 0.992 | S. cerevisiae deletion strains, locus YPR135W, strain CTF4, stronger effect = lower value 1.09 | S. cerevisiae strains, strain wild type, stronger effect = lower value 1

N#CC(C#N)=C(SCc1c(Cl)cccc1Cl)SCc1c(Cl)cccc1Cl
inactive: [3] 0.997 | [4] 0.981 | [5] 0.992 | [6] 0.988 | [7] 0.996 | [8] 0.989 | [9] 0.993 | [1] 0.988 | [10] 0.989 | [11] 0.984 | [12] 0.996 | [13] 0.99 | [14] 0.977 | [15] 0.981 | [16] 0.993 | [17] 0.999 | [18] 0.995 | [19] 0.981 | [20] 0.986 | [21] 0.99 | [22] 0.979 | [23] 0.993 | [24] 0.993 | [25] 1.03 | [26] 0.982 | [2] 0.925 | [27] 0.93 | [28] 1.11 | [29] 0.859 | [30] 0.992 | [31] 0.969 | [32] 0.993 | [33] 0.989 | [34] 0.991 | [35] 1 | [36] 1.09 | [37] 0.954 | [38] 0.995 | [39] 0.981 | [40] 0.987 | [41] 1.08 | [42] 0.95 | [43] 0.991 | [44] 0.937 | [45] 0.998 | [46] 0.985 | [47] 0.996 | [48] 0.994 | [49] 0.997 | [50] 0.987 | [51] 0.983 | [52] 1.1 | [53] 0.987 | [54] 0.987 | [55] 0.989 | [56] 0.993 | [57] 0.988 | [58] 0.995 | [59] 1.08 | [60] 1.01 | [61] 0.986 | [62] 0.989 | [63] 1.01 | [64] 1 | [65] 0.987 | [66] 0.946 | [67] 0.996 | [68] 0.998 | [69] 0.988 | [70] 0.996 | [71] 0.993

Nc1ccccc1SCc1c(Cl)cccc1Cl
active: [2] 0.695 | [42] 0.696
inactive: [3] 0.949 | [4] 0.947 | [5] 0.957 | [6] 0.945 | [7] 0.953 | [8] 0.952 | [9] 0.947 | [1] 0.953 | [10] 0.954 | [11] 0.94 | [12] 0.889 | [13] 0.962 | [14] 0.943 | [15] 0.969 | [16] 0.859 | [17] 0.795 | [18] 0.821 | [19] 0.946 | [20] 0.949 | [21] 0.944 | [22] 0.841 | [23] 0.948 | [24] 0.853 | [25] 0.787 | [26] 0.775 | [27] 0.843 | [28] 0.835 | [29] 0.68 | [30] 0.952 | [31] 0.617 | [32] 0.914 | [33] 0.885 | [34] 0.956 | [35] 0.813 | [36] 0.767 | [37] 0.939 | [38] 0.87 | [39] 0.87 | [40] 0.952 | [41] 0.907 | [43] 0.91 | [44] 0.795 | [45] 0.831 | [46] 0.945 | [47] 0.885 | [48] 0.951 | [49] 0.959 | [50] 0.891 | [51] 0.955 | [52] 0.79 | [53] 0.948 | [54] 0.951 | [55] 0.825 | [56] 0.943 | [57] 0.853 | [58] 0.843 | [59] 0.905 | [60] 0.751 | [61] 0.95 | [62] 0.841 | [63] 0.85 | [64] 0.857 | [65] 0.949 | [66] 0.917 | [67] 0.95 | [68] 0.95 | [69] 0.935 | [70] 0.944 | [71] 0.952
